# ssDAF-12 act = activators of S. stercoralis DAF-12 nuclear receptor; HEK293 ssDAF-12/GRIP1 lit1-tk-luc reporter, luminescence; % of 3 µM dafachronic acid response; activation, % at 6.8 µM; 370,000 tested, 1% active;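 active = activation above the mean over all tested compounds plus 3 SD, cut at about 0.9% in these data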;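 also: 0% = DMSO-only wells and 100% = 3 µM delta7-dafachronic acid wells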
# SMARCA2 act = activators of SMARCA2 function. MG213 cells, MMTV-luciferase reporter, dexamethasone, overnight. activation, % at 9.1 µM. 370,000 tested, 1% active; in the data active = activation above about 7.8%;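 also: 0% = vehicle wells and 100% = reference activator wells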
# DAX1 inh-1 = NR0B1 (DAX1) inhibition. 340,000 tested, 0.99% active. P51843. inhibition, % at 6.75 µM. HEK293 Gal4-DAX1 luciferase reporter, luminescence;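 active = inhibition above the mean over all tested compounds plus 3 SD, cut at about 4.2% in these data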;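 also: 0% = DAX1-transfected cells with DMSO and 100% = empty-vector control cells with DMSO; inhibition shows as a rise in luminescence from relieved DAX1 repression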
# Target sequence (P51843 207-470 limits assumed): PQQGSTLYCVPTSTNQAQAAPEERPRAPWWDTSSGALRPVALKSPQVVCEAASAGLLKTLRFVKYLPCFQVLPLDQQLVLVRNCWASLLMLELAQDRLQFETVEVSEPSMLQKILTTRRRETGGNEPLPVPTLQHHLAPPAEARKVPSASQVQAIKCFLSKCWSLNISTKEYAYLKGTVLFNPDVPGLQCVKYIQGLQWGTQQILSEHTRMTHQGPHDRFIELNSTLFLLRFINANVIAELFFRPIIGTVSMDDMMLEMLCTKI
# hcDAF12 agonist = activates DAF-12 receptor from parasite H. contortus; 370,000 tested, 1.4% active; AID 652067; activation, % at 6.8 µM; HEK293 hcDAF-12 lit1-tk-luc reporter, luminescence; 0% DMSO, 100% Δ7-dafachronic acid;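 active = activation above the mean of all tested compounds plus 3 SD, cut at about 5.5% in these data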;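 also: 100% = response to 3 µM Δ7-dafachronic acid high control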
# DAX1 inh-2 = blocks DAX1 repression of SF-1 activated StAR promoter | HEK293T StAR-luciferase reporter, SF-1/DAX-1 repression relief | inhibition, % at 6.8 µM | 370,000 tested, 1.1% active;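 active = inhibition above the mean over all tested compounds plus 3 SD, cut at about 3.6% in these data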;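 also: 0% = DAX-1 cells with DMSO and 100% = cells lacking DAX-1 with DMSO; higher inhibition means more luminescence from relief of DAX-1 repression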
# hgDAF-12 ag = activates the H. glycines DAF-12 receptor ligand-binding domain; HEK293 GAL4-hgDAF12 UAS-luciferase reporter, agonist luminescence; normalized to butyrate control; activation, % at 6.8 µM; 370,000 tested, 1.8% active; AID 687014;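 active = activation above a cutoff set at the mean of all screened compounds plus 3 SD, cut at about 10% in these data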;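 also: 0% = DMSO wells and 100% = sodium butyrate wells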
# LXRb hcDAF ctr = counter-screen for hcDAF-12 agonists: agonists of human LXR-beta | shares compounds with hcDAF12 agonist | HEK293 Gal4-LXR tk-luc reporter, luminescence, 24 h; normalized: DMSO 0%, positive control 100% | activation, % at 6.8 µM | 3,400 tested, under 10 active;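 active = mean percent activation of the reporter above a cutoff set as the average over tested compounds plus their standard deviation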
# Target sequence (P55055 whole entry, looked up, the tested form may be a part): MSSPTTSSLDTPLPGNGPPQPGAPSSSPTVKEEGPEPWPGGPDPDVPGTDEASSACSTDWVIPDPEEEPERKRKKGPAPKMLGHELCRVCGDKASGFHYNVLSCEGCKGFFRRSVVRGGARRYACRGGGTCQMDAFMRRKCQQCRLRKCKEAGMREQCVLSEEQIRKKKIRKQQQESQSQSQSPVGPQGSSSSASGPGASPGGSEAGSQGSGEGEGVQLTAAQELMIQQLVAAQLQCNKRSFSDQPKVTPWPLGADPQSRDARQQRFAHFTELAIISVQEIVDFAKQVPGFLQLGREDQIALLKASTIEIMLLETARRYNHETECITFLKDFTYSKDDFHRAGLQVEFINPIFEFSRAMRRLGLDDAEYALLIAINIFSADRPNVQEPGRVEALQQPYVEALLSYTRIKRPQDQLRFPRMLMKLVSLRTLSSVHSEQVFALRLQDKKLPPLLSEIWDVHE
# hcDAF12 ag = confirmation of H. contortus DAF-12 agonists; shares compounds with hcDAF12 agonist; HEK293 hcDAF-12 lit1-tk-luc reporter, luminescence; % of Δ7-dafachronic acid response; activation, % at 6.8 µM; 3,400 tested, 61% active; AID 743032;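 active = mean activation across triplicate tests above the threshold derived from the earlier primary screen, cut at about 5.5% in these data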;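 also: 0% = DMSO only wells and 100% = 3 µM Δ7-dafachronic acid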
# hgDAF12 ag = hgDAF-12 agonism, confirmation assay; shares compounds with hgDAF-12 ag; HEK293 GAL4-hgDAF12 luciferase reporter, agonist mode; percent of butyrate response; activation, % at 6.8 µM; 3,300 tested, 80% active;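 active = mean activation over triplicate wells above the hit cutoff derived from the earlier primary screen, cut at about 11% in these data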;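 also: 0% = DMSO low control and 100% = 2 mM sodium butyrate high control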
# LXRb DAF12 ctr = counter-screen for DAF-12 agonists: agonists of human LXR-beta; shares compounds with hgDAF-12 ag; HEK293 Gal4-LXR luciferase reporter, 24 h; activation, % at 6.8 µM; 3,300 tested, under 10 active;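 active = mean activation of the triplicate above a set limit carried over from the primary screen, none filed active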
# * = called active by the depositor; · = no result shown. Only some compounds are listed: those with a hit (about 4.8% of all), similar ones and a draw of the others.
SMILES,ssDAF-12 act,SMARCA2 act,DAX1 inh-1,hcDAF12 agonist,DAX1 inh-2,hgDAF-12 ag,LXRb hcDAF ctr,hcDAF12 ag,hgDAF12 ag,LXRb DAF12 ctr
CN1C(=O)C2C=CC1C1C(=O)N(c3ccccc3)C(=O)C21 (stereo not given),0.8,6.7,3.5,9.5*,4.0*,17.3*,1.4,6.2*,0.0,0.0
O=C(Nc1ccc(Cl)cc1)Nc1cccc2nsnc12,1.3*,1.1,1.6,11.6*,1.1,15.0*,1.4,11.5*,19.6*,0.7
COc1ccccc1N1CCN(c2ccc(-c3ccccc3)nn2)CC1,1.3*,3.1,-3.2,7.1*,3.2,18.0*,0.9,4.4,8.2,0.7
Cc1cc(C(=O)COC(=O)c2ccc(O)cc2)c(C)n1CC(F)(F)F,0.8,2.5,1.7,8.9*,4.2*,14.8*,1.3,7.3*,17.7*,0.7
CCOC(=O)c1sc(=NC(=O)c2ccco2)n(C)c1C,0.5,1.5,1.0,9.0*,0.9,13.5*,0.6,11.1*,13.6*,0.3
c1ccc(N2CCN(c3cnc4ccccc4n3)CC2)cc1,0.1,4.0,0.8,7.0*,3.1,15.4*,1.2,3.3,20.0*,0.7
Cc1ccc2nc(-c3ccccc3)c(Cc3cccc(F)c3)n2c1,0.7,4.0,·,8.7*,2.4,13.8*,-0.1,5.0,4.1,0.1
COc1cc(CC(=O)O)c([N+](=O)[O-])cc1OC,-1.4,-0.1,1.6,-1.5,-0.5,1.8,·,·,·,·
CC(=O)c1cccc(NC(=O)C2=CN3CCS(=O)(=O)N=C3C=C2)c1,-1.2,-3.9,0.2,1.1,0.1,-1.7,·,·,·,·
CCc1nnc(NC(=O)c2ccc3ccccc3n2)s1,2.6*,4.1,1.3,13.0*,3.9*,13.8*,1.4,15.5*,17.8*,0.6
CC1C(=O)N2CCCc3cc(S(=O)(=O)N(C)c4ccccc4)cc1c32 (stereo not given),-0.8,-3.6,0.0,-1.6,0.1,0.2,·,·,·,·
COc1ccc(-c2cn3cc(Cl)ccc3n2)cc1OC,0.7,7.5,1.9,8.6*,2.4,9.0,0.2,5.2,·,·
CCCCS/C(N)=N/N=C/c1cc(C)ccc1O,0.2,5.2,1.1,0.0,0.3,5.5,·,·,·,·
O=C(CCC(=O)N1CCN(C2c3ccccc3-c3ccccc32)CC1)Nc1nnc(C(F)(F)F)s1,-1.2,-2.8,·,-0.7,0.8,0.9,·,·,·,·
CC(=O)C1=C(O)C(CSCc2ccccc2)N(C)C1=O (stereo not given),-1.1,-0.5,-0.2,-0.6,0.8,-0.7,·,·,·,·
COc1ccc(C(=O)O/N=C(\N)c2ccccc2)cc1,1.9*,0.7,1.3,8.7*,3.4,14.4*,1.8,6.7*,18.2*,1.0
O=C(NCCN1CCc2ccccc2C1)C1CCN(S(=O)(=O)N2CCC3(CC2)OCCO3)CC1,0.6,0.0,-1.6,7.5*,-0.5,1.4,-0.1,0.8,·,·
CCOc1ccc(NC(=O)c2nsc(Cl)c2Cl)cc1,0.9*,2.5,3.9,7.2*,4.4*,18.2*,1.2,6.6*,17.9*,0.7
Cc1ccc(NC(=O)c2ccc3ccccc3n2)nc1,3.5*,1.4,2.9,16.1*,3.8*,16.2*,1.5,16.7*,19.6*,1.3
O=C(NN1CCCCC1)NN1CCCCC1,-1.3,-1.5,·,-0.9,0.1,0.0,·,·,·,·
O=C(NNC(=O)c1ccc(Br)s1)c1csc(N2CCOCC2)n1,-0.8,3.6,1.8,-1.0,0.0,0.9,·,·,·,·
CC(Sc1nnc(-c2ccncc2)n1C)C(=O)Nc1ccc(N2CCOCC2)cc1 (stereo not given),-1.6,-2.5,0.5,0.2,0.4,2.7,·,·,·,·
CC(C)CC1c2[nH]c3ccccc3c2CCN1C(=O)c1cnccn1 (stereo not given),0.9*,4.2,·,9.6*,1.4,4.8,1.1,12.3*,·,·
CN(C)c1ccc(C(C(=O)NCc2ccccc2)N(Cc2cccnc2)C(=O)c2snc(C(N)=O)c2N)cc1 (stereo not given),-0.7,1.8,-2.8,-2.5,-1.0,-3.6,·,·,·,·
COc1ccc(C2=NN(S(=O)(=O)c3ccccc3)C(c3ccccc3)C2)cc1 (stereo not given),-1.4,-3.4,0.9,0.2,0.2,0.4,·,·,·,·
SMILES,ssDAF-12 act,SMARCA2 act,DAX1 inh-1,hcDAF12 agonist,DAX1 inh-2,hgDAF-12 ag,LXRb hcDAF ctr,hcDAF12 ag,hgDAF12 ag,LXRb DAF12 ctr
CN(C)/C=N/C1=C(C#N)C(c2cccs2)c2ccc3ccccc3c2O1 (stereo not given),1.0*,0.2,0.9,9.4*,-1.6,23.8*,0.2,8.5*,13.6*,0.2
O=C(Nc1ccc2c(c1)OCO2)c1csc([C@@H]2C[C@H](O)[C@@H](CO)O2)n1,-0.3,-1.1,·,2.9,1.3,-0.2,·,·,·,·
Cc1cc(N2CC(C(=O)Nc3nccs3)CC2=O)ccc1C(C)C (stereo not given),-0.8,3.2,-0.1,-1.7,-1.6,3.7,·,·,·,·
C=CCNc1ncnc2c1cnn2-c1ccc(OC)cc1,0.9*,4.8,3.6,6.6*,4.3*,14.2*,1.6,5.8*,17.2*,0.8
COc1cccc(-c2nnc(SCc3nc4ccccc4s3)n2C)c1,0.3,1.9,0.6,5.3,0.7,1.7,·,·,·,·
Cc1ccc(S(=O)(=O)N(C)CC(=O)N(C)Cc2cccs2)cc1,-0.9,-1.0,2.5,-0.9,-0.2,-1.9,·,·,·,·
Cc1ccc(NC(=O)c2ccoc2C)cc1C,-0.5,2.3,0.2,6.9*,2.8,13.9*,0.8,4.5,12.2*,0.4
COc1ccccc1Cc1c(-c2cccc(Br)c2)nc2ccc(Cl)cn12,-0.9,2.4,·,-1.3,2.6,8.3,·,·,·,·
COc1cccc(-c2nc(-c3ccc(Br)o3)no2)c1,2.0*,7.4,5.4*,7.6*,4.4*,30.5*,1.3,11.9*,23.1*,1.1
COCCc1ncc(CN2CCCCC2C(=O)Nc2ccc(Oc3ccccc3)nc2)cn1 (stereo not given),-0.8,1.4,0.1,-1.9,0.7,2.1,·,·,·,·
Cc1ccc(-c2nc3nc4ccccc4nc3n2Cc2ccco2)cc1,1.4*,3.3,1.5,10.8*,5.1*,16.2*,1.3,8.8*,13.9*,0.9
O=C(NCC1CCCC(CNC(=O)N2CCc3ccccc32)C1)N1CCc2ccccc21 (stereo not given),0.1,0.4,1.3,2.6,-0.7,-2.1,·,·,·,·
Cn1c(SCc2ccccc2F)nc2cccnc21,0.2,4.1,3.3,8.0*,1.5,14.3*,0.9,5.7*,17.7*,0.8
CC1(C)CC(=O)C2=C(C1)Nc1ccccc1NC2c1ccc([N+](=O)[O-])cc1 (stereo not given),-1.4,-2.9,-0.5,-1.8,-0.1,0.0,·,·,·,·

# Compound activity deposited in PubChem BioAssay by The Scripps Research Institute Molecular Screening Center.
